Measured values: PubChem BioAssay AID1159580 (chemical genetic matrix, 2015)
Hit rate of the full screen: of about 5,500 compounds, about 2,000 (36%) were called active. Roughly 18% stayed inconclusive and do not appear here. This is one part of the list. Values without a mark were called inactive. No stated cut-off is given here; in the data, active means normalized growth mostly below about 0.91 (no sharp cut-off); inconclusive means no clear call, values can overlap the other calls; inactive means mostly above about 0.92.

Test: chemical genetic growth profiling, strain panel (AID 1159580);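 further: tested at 20 µM; growth read once vehicle control cultures reached saturation at 30 °C; 1 = growth at the plate median or of vehicle wells; lower values mean less growth of the strain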
Conditions: S. cerevisiae deletion strains, growth OD

Which normalized growth (locus YAL013W, strain DEP1, active compounds read low) does the source give for `CCC(c1ccc(O)cc1)C(CC)c1ccc(O)cc1` (stereo not drawn) here?
The normalized growth was 0.998.

What about the normalized growth (locus YAL021C, strain ccr4, active compounds read low) of the same molecule?
The normalized growth was 0.93.

And the normalized growth (locus YAL026C, strain drs2, active compounds read low)?
The normalized growth was 0.835 (active).

And the normalized growth (locus YAL030W, strain snc1, active compounds read low)?
The normalized growth was 0.918 (active).

What about the normalized growth (locus YBL061C, strain skt5, active compounds read low) of the same molecule?
The normalized growth was 0.982.

And the normalized growth (locus YBR009C, strain hhf1, active compounds read low)?
The normalized growth was 0.77 (active).

What about the normalized growth (locus YBR021W, strain FUR4, active compounds read low) of the same molecule?
The normalized growth was 0.972.

What about the normalized growth (locus YBR023C, strain chs3, active compounds read low) of the same molecule?
The normalized growth was 0.966.

What about the normalized growth (locus YBR171W, strain sec66, active compounds read low) of the same molecule?
Its normalized growth is 0.993.

What about the normalized growth (locus YBR229C, strain ROT2, active compounds read low) of the same molecule?
Its normalized growth is 0.993.

And the normalized growth (locus YBR231C, strain swc5, active compounds read low)?
Its normalized growth is 0.989.

What about the normalized growth (locus YBR279W, strain paf1, active compounds read low) of the same molecule?
Its normalized growth is 0.95.

What about the normalized growth (locus YCL011C, strain gbp2, active compounds read low) of the same molecule?
Its normalized growth is 0.858 (active).

What about the normalized growth (locus YCL016C, strain dcc1, active compounds read low) of the same molecule?
The normalized growth was 0.95.

What about the normalized growth (locus YCL029C, strain bik1, active compounds read low) of the same molecule?
Its normalized growth is 0.987.

And the normalized growth (locus YCL061C, strain MRC1, active compounds read low)?
Its normalized growth is 0.958.

And the normalized growth (locus YCL069W, strain vba3, active compounds read low)?
The normalized growth was 0.951.

And the normalized growth (locus YCR088W, strain abp1, active compounds read low)?
Its normalized growth is 0.974.

And the normalized growth (locus YDL005C, strain med2, active compounds read low)?
Its normalized growth is 0.92.

And the normalized growth (locus YDL035C, strain GPR1, active compounds read low)?
The normalized growth was 0.914.

And the normalized growth (locus YDL040C, strain nat1, active compounds read low)?
The normalized growth was 0.998.

What about the normalized growth (locus YDL074C, strain BRE1, active compounds read low) of the same molecule?
Its normalized growth is 0.878.

What about the normalized growth (locus YDL101C, strain DUN1, active compounds read low) of the same molecule?
Its normalized growth is 0.989.

What about the normalized growth (locus YDL134C, strain PPH21, active compounds read low) of the same molecule?
Its normalized growth is 0.998.

What about the normalized growth (locus YDL185W, strain tfp1, active compounds read low) of the same molecule?
Its normalized growth is 0.995.

What about the normalized growth (locus YDL192W, strain arf1, active compounds read low) of the same molecule?
Its normalized growth is 0.969.

And the normalized growth (locus YDR001C, strain nth1, active compounds read low)?
The normalized growth was 0.997.

What about the normalized growth (locus YDR069C, strain doa4, active compounds read low) of the same molecule?
The normalized growth was 0.894 (active).

What about the normalized growth (locus YDR101C, strain arx1, active compounds read low) of the same molecule?
Its normalized growth is 0.968.

And the normalized growth (locus YDR137W, strain rgp1, active compounds read low)?
The normalized growth was 0.415 (active).

And the normalized growth (locus YDR150W, strain NUM1, active compounds read low)?
The normalized growth was 1.01.

And the normalized growth (locus YDR159W, strain sac3, active compounds read low)?
The normalized growth was 0.723 (active).

And the normalized growth (locus YDR162C, strain NBP2, active compounds read low)?
Its normalized growth is 0.931.

What about the normalized growth (locus YDR195W, strain ref2) of the same molecule?
The normalized growth was 1.02.

What about the normalized growth (locus YDR297W, strain sur2, active compounds read low) of the same molecule?
Its normalized growth is 0.923.

And the normalized growth (locus YDR318W, strain mcm21, active compounds read low)?
Its normalized growth is 0.944.

What about the normalized growth (locus YDR334W, strain swr1, active compounds read low) of the same molecule?
Its normalized growth is 1.02.

And the normalized growth (locus YDR335W, strain msn5, active compounds read low)?
Its normalized growth is 0.938.

What about the normalized growth (locus YDR388W, active compounds read low) of the same molecule?
Its normalized growth is 0.966.

And the normalized growth (locus YDR392W, strain spt3, active compounds read low)?
The normalized growth was 0.743.

What about the normalized growth (locus YDR502C, strain sam2, active compounds read low) of the same molecule?
The normalized growth was 0.959.

And the normalized growth (locus YEL003W, strain gim4, active compounds read low)?
Its normalized growth is 0.891 (active).

And the normalized growth (locus YEL037C, strain rad23, active compounds read low)?
The normalized growth was 1.

And the normalized growth (locus YEL061C, strain CIN8 (second series), active compounds read low)?
Its normalized growth is 1.

And the normalized growth (locus YEL061C, strain CIN8, active compounds read low)?
The normalized growth was 1.

What about the normalized growth (locus YER015W, strain faa2, active compounds read low) of the same molecule?
Its normalized growth is 0.901 (active).

What about the normalized growth (locus YER016W, strain bim1, active compounds read low) of the same molecule?
Its normalized growth is 0.94.

What about the normalized growth (locus YER110C, active compounds read low) of the same molecule?
The normalized growth was 1.01.

And the normalized growth (locus YER111C, strain swi4, active compounds read low)?
Its normalized growth is 1.

What about the normalized growth (locus YER155C, strain BEM2 (second series), active compounds read low) of the same molecule?
The normalized growth was 0.942.

And the normalized growth (locus YER155C, strain BEM2, active compounds read low)?
Its normalized growth is 1.02.

And the normalized growth (locus YER167W, strain BCK2, active compounds read low)?
The normalized growth was 0.972.

What about the normalized growth (locus YFR010W, strain ubp6, active compounds read low) of the same molecule?
Its normalized growth is 0.957.

And the normalized growth (locus YGL078C, strain dbp3, active compounds read low)?
Its normalized growth is 0.976.

What about the normalized growth (locus YGL086W, strain mad1, active compounds read low) of the same molecule?
Its normalized growth is 0.958.

And the normalized growth (locus YGL167C, strain pmr1, active compounds read low)?
Its normalized growth is 0.987.

And the normalized growth (locus YGL173C, strain kem1, active compounds read low)?
Its normalized growth is 0.825 (active).

And the normalized growth (locus YGL227W, strain vid30, active compounds read low)?
Its normalized growth is 0.994.

What about the normalized growth (locus YGL240W, strain doc1, active compounds read low) of the same molecule?
Its normalized growth is 0.863 (active).

What about the normalized growth (locus YGL248W, strain PDE1, active compounds read low) of the same molecule?
The normalized growth was 0.998.

What about the normalized growth (locus YGL253W, strain hxk2, active compounds read low) of the same molecule?
Its normalized growth is 0.953.

What about the normalized growth (locus YGR078C, strain PAC10, active compounds read low) of the same molecule?
The normalized growth was 0.952.

And the normalized growth (locus YGR135W, strain pre9, active compounds read low)?
Its normalized growth is 0.968.

What about the normalized growth (locus YGR229C, strain SMI1, active compounds read low) of the same molecule?
Its normalized growth is 0.813.

And the normalized growth (locus YGR252W, strain gcn5, active compounds read low)?
Its normalized growth is 0.902.

What about the normalized growth (locus YHR013C, strain ard1, active compounds read low) of the same molecule?
Its normalized growth is 1.21 [resistant] (active).

And the normalized growth (locus YHR027C, strain rpn1, active compounds read low)?
The normalized growth was 0.933.

What about the normalized growth (locus YHR030C, strain SLT2, active compounds read low) of the same molecule?
The normalized growth was 0.993.

What about the normalized growth (locus YHR079C, strain IRE1 (second series), active compounds read low) of the same molecule?
The normalized growth was 0.971.

What about the normalized growth (locus YHR094C, strain hxt1, active compounds read low) of the same molecule?
Its normalized growth is 0.999.

And the normalized growth (locus YHR129C, strain ARP1, active compounds read low)?
The normalized growth was 1.01.

And the normalized growth (locus YHR142W, strain chs7, active compounds read low)?
The normalized growth was 0.911.

What about the normalized growth (locus YHR200W, strain rpn10, active compounds read low) of the same molecule?
Its normalized growth is 0.981.

What about the normalized growth (locus YIL073C, strain SPO22, active compounds read low) of the same molecule?
The normalized growth was 0.951.

What about the normalized growth (locus YIL125W, strain kgd1, active compounds read low) of the same molecule?
The normalized growth was 0.994.

And the normalized growth (locus YIR030C, strain dcg1, active compounds read low)?
Its normalized growth is 1.01.

And the normalized growth (locus YJL092W, strain hpr5, active compounds read low)?
Its normalized growth is 0.967.

And the normalized growth (locus YJL095W, strain BCK1 (second series), active compounds read low)?
Its normalized growth is 0.799 (active).

And the normalized growth (locus YJL095W, strain BCK1, active compounds read low)?
The normalized growth was 0.855.

What about the normalized growth (locus YJL115W, strain asf1, active compounds read low) of the same molecule?
Its normalized growth is 1.02.

And the normalized growth (locus YJL129C, strain trk1, active compounds read low)?
Its normalized growth is 0.675 (active).

What about the normalized growth (locus YJL134W, strain LCB3, active compounds read low) of the same molecule?
Its normalized growth is 0.999.

And the normalized growth (locus YJL154C, strain vps35, active compounds read low)?
The normalized growth was 0.996.

What about the normalized growth (locus YJL164C, strain tpk1, active compounds read low) of the same molecule?
The normalized growth was 0.687 (active).

What about the normalized growth (locus YJL166W, strain qcr8, active compounds read low) of the same molecule?
The normalized growth was 0.812 (active).

What about the normalized growth (locus YJL168C, strain set2, active compounds read low) of the same molecule?
The normalized growth was 0.994.

And the normalized growth (locus YJL187C, strain SWE1 (second series), active compounds read low)?
Its normalized growth is 0.964.

What about the normalized growth (locus YJR043C, strain POL32, active compounds read low) of the same molecule?
Its normalized growth is 0.999.
